hNpr1 antagonist – Natriuretic polypeptide receptor (hNpr1) antagonism - Primary qHTS; Atrial natriuretic peptide receptor 1 (Homo sapiens), P16066; AID 1347048, 2019; Potency, µM (titrated, usually from 46.3 µM), without a hit: at the top dose activity change, negative = inhibition, most hits filed as inhibitors; 1.6% of 76,000 active; HEK293 hNpr1 GloSensor cGMP, ANP-stimulated luminescence; calls by dose curve; note: nearly all actives have a fitted effect of over 60% in size
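HEK293 cells stably expressing human Npr1 and cGMP GloSensor pGS-40F, loaded 2 h with 2% GloSensor reagent, given compound 30 min at room temperature. Luminescence read before and 20 min after 0.1 nM hNppA.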
GPT2 inhibitor – Primary qHTS assay for inhibitors of Glutamate pyruvate transaminase 2 (GPT2) | Alanine aminotransferase 2 (Homo sapiens), Q8TD30 | Recombinant GPT2, coupled pyruvate oxidase/HRP Amplex Red fluorescence | Potency, µM (titrated, usually from 57.7 µM), for inactives: at the top dose activity change, negative = inhibition, actives largely listed as inhibitors | 0.25% of 100,000 active; note: nearly all actives have a fitted effect of over 60% in size
Target sequence (Q8TD30 whole entry, looked up): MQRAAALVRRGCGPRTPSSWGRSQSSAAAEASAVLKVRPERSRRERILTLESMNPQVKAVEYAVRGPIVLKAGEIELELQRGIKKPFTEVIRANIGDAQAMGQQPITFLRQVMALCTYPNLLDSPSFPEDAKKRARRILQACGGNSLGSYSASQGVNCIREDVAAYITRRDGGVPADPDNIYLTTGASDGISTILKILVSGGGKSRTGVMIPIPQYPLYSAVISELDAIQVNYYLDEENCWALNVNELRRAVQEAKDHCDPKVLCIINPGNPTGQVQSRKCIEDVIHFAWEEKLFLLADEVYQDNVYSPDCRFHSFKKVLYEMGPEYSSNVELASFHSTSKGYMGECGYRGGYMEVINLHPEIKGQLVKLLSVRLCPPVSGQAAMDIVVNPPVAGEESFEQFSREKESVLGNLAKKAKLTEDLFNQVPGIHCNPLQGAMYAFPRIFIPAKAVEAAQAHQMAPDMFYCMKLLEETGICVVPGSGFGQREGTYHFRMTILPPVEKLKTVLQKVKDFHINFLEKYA
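GPT2 10ng/uL, a-KG 250uM, L-Ala 2mM, HEPES pH7.5 + 0.0001% Tween; 30 min RT. Then Amplex mix (PO/HRP/ThPP), 30 min RT dark, fluorescence. AOA 50uM used as positive control.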
Luciferase inh – Firefly luciferase inhibition profiling of diverse chemical library using quantitative high-throughput screening; 2.5% of 76,000 active; Potency, µM (highest dose often 115 µM), usual class: inhibitors; Luciferin 4-monooxygenase (Photinus pyralis), P08659; purified P. pyralis luciferase, luminescence, biochemical; note: nearly all actives have a fitted effect of over 65% in size
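Purified 10nM P. pyralis luciferase with 10uM D-luciferin and 10uM ATP in 50mM Tris acetate pH 7.5, 10mM Mg acetate, 0.01% Tween-20, 0.05% BSA. qHTS titration; luminescence read by CCD imager.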
HEK cytotox – Cytotoxic Profiling in HEK 293 Cell Line of Diverse Libraries Using Quantitative High-Throughput Screening; 6.6% of 94,000 active; HEK 293 viability, ATP luminescence (CellTiter-Glo), 48-72 h; Potency, µM (top dose mostly 115 µM), for the others: top-dose activity change, negative = cytotoxicity, actives largely listed as inhibitors; note: nearly all actives have a fitted effect of over 60% in size
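qHTS cytotoxicity; HEK 293, 250 cells/well; compound pinned; 48 or 72 hr, 37 degree Celsius, 5% CO2, 95% humidity; CellTiter-Glo, 10 min RT; luminescence (ATP).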
3T3 cytotox – Cytotoxic Profiling in NIH 3T3 Cell Line of Diverse Libraries Using Quantitative High-Throughput Screening. NIH 3T3 viability, CellTiter-Glo ATP luminescence, 48-72 h. Potency, µM (series often up to 96.7 µM), for the others: top-dose activity change, negative = cytotoxicity, actives largely listed as inhibitors. 4.3% of 94,000 active. AID 1345082, 2018; note: nearly all actives have a fitted effect of over 55% in size
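Viability of NIH 3T3 cells after 48 or 72 hr compound treatment at 37 °C was assessed by CellTiter-Glo, with luminescence imaged following a 10 min room-temperature step.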
* marks the source's active call; other numbers are inactive results; i = inactive; ? = inconclusive; / = no result given; ! = a repeat was not active; [ ] = dose if it differs, or a comment. Most compounds without a hit are left out; they make up all but 10% or so of the library. Unless noted, calls come from the whole dose curve; as a rule, active = well fitted curve in the direction sought with a large enough effect; inconclusive = small, poorly fitted or top-dose-only effect, or another doubt; inactive = no such curve, though single readings can be large; an effect the other way counts as inactive or inconclusive. % is set by controls: 0 for no effect and ±100 for the full control effect; potency is the fitted concentration of half-maximal effect.

SMILES	hNpr1 antagonist	GPT2 inhibitor	Luciferase inh	HEK cytotox	3T3 cytotox
CC1(C)[C@H]2CC[C@@H](CNC(=O)N3CCCC3)[C@@H]1C2	-7%[70.6 µM]	i	i	63µM*	?
COc1ccc(C(=O)NC2CCN(c3cc(-c4cccs4)[nH]n3)CC2)cc1	0%	-3%	18µM*	?	?
O=C1CC(c2ccccc2)N(C(=O)CNC(=O)c2nccc3ccccc23)CCCCCCN1 (stereo not drawn)	5%	i	i	?	?
COc1cccc(CN2CCc3nc(C(=O)NCC4CC4)oc3CC2)c1	-30%[70.6 µM]	3%[88.5 µM]	i	?	?
COc1ccc(CNC(=O)[C@@H]2Cc3cn(Cc4cccnc4)c4cccc(c34)[C@H](CC(C)C)N2)cc1	-12%	-41%	i	35µM*	?
CC(C)c1ccc(CC(=O)N2CCCc3ncc(C(=O)NCCc4c[nH]c5ccccc45)cc32)cc1	-5%	-25%	i	25µM*	11µM*
O=C(Cc1cccs1)N1[C@@H](c2ccccc2)[C@@H](CO)C[C@]12CCCCNC2=O	/	/	/	?	-15%
O=C(O)CCn1ncc2cc(OCC3CCN(C(=O)Oc4ccccc4Cl)CC3)ccc21	4%	-5%	?	-25%	18µM*
O=C(C1CCCN(Cc2cccc(-c3cccs3)c2)C1)N1CCCC1 (stereo not drawn)	/	i	/	71µM*	?
CN(C)C(=O)NC1CCN(c2nccc(Nc3ccccc3Cl)n2)CC1	/	i	/	45µM*	28µM*
CN(Cc1cccc(C(F)(F)F)c1)Cc1ccccc1OCC(=O)O	2%	-25%	i	-2%	-14%
O=C(C1CC1)N1CCC(C(=O)N2CCC(c3ccccc3)CC2)CC1	/	-8%[88.5 µM]	/	-26%[172 µM]	?
COc1cccc(CN2CCNc3cnc(-c4ccccc4)cc3C2)c1	-16%[70.6 µM]	-4%[88.5 µM]	i	89µM*	?
Cc1cccc(N2CCN(C(=O)c3ccc4c(c3)C(O)CCCCCN4C)CC2)c1 (stereo not drawn)	-13%	i	i	?	?
CNc1nccc(N2CCC(CC(=O)N(C)CCCc3c(C)nn(C)c3C)CC2)n1	?	1%	i	?	?
Cn1ncc2c(C(=O)NCc3ccc4c(c3)OCO4)cc(-c3ccccc3C(F)(F)F)nc21	/	/	/	35µM*	?
O=C(Nc1cccc(F)c1)N1CC(Oc2ccc(-c3nc(-c4ccccc4)no3)cc2)C1	7.1µM*	i	2.5µM*	?	?
O=C(NCc1cccnc1)c1ccc(N2CCC(NCCCn3ncc4ccccc43)CC2)cc1	-2%	2%	i	?	18µM*
CN1CCOc2c(C(=O)NCCC(N)=O)cc(-c3ccccc3)cc21	1%[70.6 µM]	i	i	0%[172 µM]	?
CC(=O)N1CCCN(c2nccc(Nc3ccc(C)cc3)n2)C1	/	i	/	?	?
CC1CCN(C(=O)c2ccc(-c3ccc(N4CCSCC4)nc3)cc2)CC1	?	i	?	20µM*	?
O=c1cc(-c2ccccn2)oc2c(Nc3ccccc3)nccc12	-17%[70.6 µM]	0%[88.5 µM]	i	?	?
O=C(NCC1CCCCCC1)c1nc2cccnc2n(CCc2ccccc2)c1=O	/	i	/	?	35µM*
C#CCNC(=O)c1cc(-c2ccc(Cl)nc2)nc2c1cnn2C	/	-5%	/	?	?
Cc1ccc(Nc2ccnc(N3CCCN(C(=O)C4CCCC4)C3)n2)cc1	/	-12%	/	13µM*	?
SMILES	hNpr1 antagonist	GPT2 inhibitor	Luciferase inh	HEK cytotox	3T3 cytotox
Cc1ccc(C)c(C(=O)Nc2ccc3c(N4CCCC4)ncnc3c2)c1	-2%	i	i	?	?
COc1ccc(NC(=O)C2CCN(c3cc(C(F)(F)F)ncn3)CC2)cc1Cl	?	i	i	?	?
COC(=O)[C@@H]1[C@H]2C[C@@H]3c4[nH]c5ccccc5c4CCN3C[C@@H]2CC[C@@H]1O	/	i	/	/	/
Cn1cc(CN2CCNc3cnc(-c4ccccc4)cc3C2)cn1	0%[70.6 µM]	0%[88.5 µM]	i	?	32µM*
Cc1cccc(C(=O)NC2CCN(c3cc(-c4ccc(Cl)cc4)[nH]n3)CC2)c1	-2%	-8%	i	?	?
COc1ncc(-c2cccc(COc3ccc4c(cnn4CC[S+](C)(=O)[O-])c3)c2)cn1	?	?	?	71µM*	-15%[138 µM]
CCN(C(=O)CN1C=C(C(=O)OC)C(C)=NS1(=O)=O)c1cccc(C)c1	0%	i	i	-22%	-19%
CCN(CC)C(=O)CCc1c(C)nn(-c2ccc(F)cc2)c1Oc1cccc(F)c1	-22%	2%	i	?	?
CCc1ccccc1OCC(=O)c1ccc2c(c1)N(CC(=O)Nc1ccc(F)cc1)C(=O)CO2	-3%	-7%	i	40µM*	32µM*
O=C(c1nnc(CN2CCN(c3ccccn3)CC2)n1Cc1ccccc1)N1CCC[C@@H]1c1ccc(Br)cc1	-2%	4%	i	45µM*	?
Cc1nn2c(c1-c1ccccc1Oc1ccccc1)N(C(=O)C1CCC1)CCC2	-5%[70.6 µM]	-11%[88.5 µM]	i	89µM*	?
O=C(c1ccoc1)N1CCCN(c2cc(-c3ccc(Cl)cc3)[nH]n2)CC1	-11%	-1%	i	?	?
COc1cccc(CN2C(=O)CCCCC2C(=O)NCCc2ccc(OC)c(OC)c2)c1 (stereo not drawn)	/	-11%	/	-10%	3%
COc1cccc(CC(=O)N2[C@@H]3CC[C@H]2CC(NC(=O)c2ccc(F)cc2)C3)c1 (stereo partly drawn)	-4%	i	i	-20%	-12%
COC(=O)[C@@H]1Cc2c([nH]c3ccccc23)[C@H]2C[C@@H](NC3CC3)C[C@@H](c3ccc(F)cc3)N21	?	-24%[88.5 µM]	i	8.9µM*	28µM*
CSc1ccc(-c2cccc(CN3CCC(N[S+](=O)([O-])CCC(F)(F)F)CC3)c2)cc1	/	/	/	-22%	?
